# Measured values published in PubChem BioAssay (NCATS).
# Results filed as inconclusive are left out. Calls of active or inactive are those of the source. The call rests on the fitted dose curve; in most records, active means well fitted curve in the direction sought with a large enough effect; inconclusive means small, poorly fitted or top-dose-only effect, or another doubt; inactive means no such curve, though single readings can be large; an effect the other way counts as inactive or inconclusive.
# Tests used:
# [1] = Quantitative High-Throughput drug screen in 47 multiple myeloma cell lines against the NCATS MIPE library collection: INA6_PLB cell viability assay (AID 1918965; further: nearly all actives have a fitted effect of over 55% in size)
# How it was run: (§1)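 qHTS of the MIPE 4.0 collection: 500 myeloma cells/well, 48 h drug exposure at 37C in 5% CO2, then CellTiter-Glo for 5 min at room temperature before luminescence reading.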
# [2] = Quantitative High-Throughput drug screen in 47 multiple myeloma cell lines against the NCATS MIPE library collection: JJN3_DSMZ cell viability assay (AID 1918966; further: nearly all actives have a fitted effect of over 50% in size)
# How it was run: (§2)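 Myeloma cells (500 per well) were exposed to MIPE 4.0 compounds by pin transfer and incubated 48 hours at 37C, 5% CO2. Viability was read as ATP by CellTiter-Glo luminescence, normalised to DMSO (100%) and media-only (0%) wells.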
# [3] = Quantitative High-Throughput drug screen in 47 multiple myeloma cell lines against the NCATS MIPE library collection: Karpas25_ECACC cell viability assay (AID 1918968; further: nearly all actives have a fitted effect of over 35% in size)
# How it was run: as §2
# [4] = Quantitative High-Throughput drug screen in 47 multiple myeloma cell lines against the NCATS MIPE library collection: KMS12BM_JCRB cell viability assay (AID 1918971); further: nearly all actives have a fitted effect of over 35% in size
# How it was run: (§3)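 Luminescent ATP measurement with CellTiter-Glo gives viability, scaled between DMSO-only wells (100%) and media-only wells (0%). Cells, 500 per well, faced library compounds for 48 hours at 37C.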
# [5] = Quantitative High-Throughput drug screen in 47 multiple myeloma cell lines against the NCATS MIPE library collection: KMS26_JCRB cell viability assay (AID 1918975); further: nearly all actives have a fitted effect of over 45% in size
# How it was run: as §3
# [6] = Quantitative High-Throughput drug screen in 47 multiple myeloma cell lines against the NCATS MIPE library collection: MMM1_PLB cell viability assay (AID 1918976); further: nearly all actives have a fitted effect of over 35% in size
# How it was run: (§4)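 Viability after 48 h drug exposure was measured as ATP-dependent luminescence. Cells, 500 per well, sat at 37 °C under 5% CO2; DMSO wells set 100%, media-only wells 0%.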
# [7] = Quantitative High-Throughput drug screen in 47 multiple myeloma cell lines against the NCATS MIPE library collection: MOLP8_DSMZ cell viability assay (AID 1918977); further: nearly all actives have a fitted effect of over 45% in size
# How it was run: as §4
# [8] = Quantitative High-Throughput drug screen in 47 multiple myeloma cell lines against the NCATS MIPE library collection: MM1S_ATCC cell viability assay (AID 1918980); further: nearly all actives have a fitted effect of over 45% in size
# How it was run: as §4
# [9] = Quantitative High-Throughput drug screen in 47 multiple myeloma cell lines against the NCATS MIPE library collection: JIM1_ECACC cell viability assay (AID 1918964)
# How it was run: as §2
# [10] = Quantitative High-Throughput drug screen in 47 multiple myeloma cell lines against the NCATS MIPE library collection: OCIMY1_PLB cell viability assay (AID 1918979); further: nearly all actives have a fitted effect of over 35% in size
# How it was run: as §4
# [11] = Quantitative High-Throughput drug screen in 47 multiple myeloma cell lines against the NCATS MIPE library collection: MM1R_ATCC cell viability assay (AID 1918981); further: nearly all actives have a fitted effect of over 35% in size
# How it was run: as §4
# [12] = Quantitative High-Throughput drug screen in 47 multiple myeloma cell lines against the NCATS MIPE library collection: LP1_DSMZ cell viability assay (AID 1918982); further: nearly all actives have a fitted effect of over 35% in size
# How it was run: as §4
# [13] = Quantitative High-Throughput drug screen in 47 multiple myeloma cell lines against the NCATS MIPE library collection: KMS27_JCRB cell viability assay (AID 1918970); further: nearly all actives have a fitted effect of over 30% in size
# How it was run: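 Luminescent ATP read-out (CellTiter-Glo, 5 min at room temperature) after 48 h compound exposure of 500 KMS27_JCRB cells per well; DMSO wells define full viability and media-only wells zero.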
# [14] = Quantitative High-Throughput drug screen in 47 multiple myeloma cell lines against the NCATS MIPE library collection: JIM3_ECACC cell viability assay (AID 1918963; further: nearly all actives have a fitted effect of over 35% in size)
# How it was run: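 Inhibition of cell viability is measured here. Each line was plated at 500 cells per well, treated with MIPE 4.0 drugs, kept 48 hours at 37C, then assayed for ATP content by CellTiter-Glo luminescence.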
# [15] = Quantitative High-Throughput drug screen in 47 multiple myeloma cell lines against the NCATS MIPE library collection: H1112_PLB cell viability assay (AID 1918967; further: nearly all actives have a fitted effect of over 30% in size)
# How it was run: as §2
# [16] = Quantitative High-Throughput drug screen in 47 multiple myeloma cell lines against the NCATS MIPE library collection: KMS20_JCRB cell viability assay (AID 1918973); further: nearly all actives have a fitted effect of over 45% in size
# How it was run: as §2
# [17] = Quantitative High-Throughput drug screen in 47 multiple myeloma cell lines against the NCATS MIPE library collection: NCIH929_DSMZ cell viability assay (AID 1918978); further: nearly all actives have a fitted effect of over 35% in size
# How it was run: as §4
# [18] = Quantitative High-Throughput drug screen in 47 multiple myeloma cell lines against the NCATS MIPE library collection: KMS21BM_JCRB cell viability assay (AID 1918974); conditions: ATP luminescence, 48 h; viability: at 45.8 µM (top of the series) unless noted
# How it was run: as §2
# [19] = Quantitative High-Throughput drug screen in 47 multiple myeloma cell lines against the NCATS MIPE library collection: KMS12PE_JCRB cell viability assay (AID 1918972); further: nearly all actives have a fitted effect of over 30% in size
# How it was run: as §1
# Potency means the concentration at half of the fitted maximal effect.
structure (smiles),measurement,setting,value
CCOC(=O)C1=C(C)NC2=C(C(=O)CC(C)(C)C2)C1c1ccc(-c2ccccc2)cc1 (centres undefined),Potency,[1],26.4 µM (active)
same,Potency,[2],18.7 µM (active)
same,Potency,[3],20.9 µM (active)
same,Potency,[4],23.5 µM (active)
same,Potency,[5],16.6 µM (active)
same,Potency,[6],23.5 µM (active)
same,Potency,[7],16.6 µM (active)
same,Potency,[8],23.5 µM (active)
O=c1c2ccccc2nc2n1CCc1c-2[nH]c2ccccc12,Potency,[9],inactive
same,Potency,[3],inactive
same,Potency,[7],inactive
same,Potency,[10],inactive
same,Potency,[11],inactive
same,Potency,[12],inactive
CN(C)CC(C)(C)CNc1nn2c(-c3ccccc3)nnc2cc1C1CCC1,Potency,[9],2.09 µM (active)
same,Potency,[1],2.96 µM (active)
same,Potency,[3],16.6 µM (active)
same,Potency,[13],1.18 µM (active)
same,Potency,[10],inactive
same,Potency,[8],0.166 µM (active)
same,Potency,[12],inactive
O=C(c1cncc(Br)c1)N1CCC(N2CCCC2)CC1,Potency,[14],inactive
same,Potency,[15],inactive
same,Potency,[16],inactive
same,Potency,[5],inactive
same,Potency,[6],inactive
same,Potency,[7],inactive
same,Potency,[17],inactive
same,Potency,[11],inactive
same,Potency,[12],inactive
CC(C)(C)c1cc(NC(=O)Nc2ccc(-c3cn4c(n3)sc3cc(OCCN5CCOCC5)ccc34)cc2)no1,Potency,[1],3.32 µM (active)
same,Potency,[3],13.2 µM (active)
same,Potency,[4],16.6 µM (active)
same,Potency,[18],inactive
same,Potency,[5],18.7 µM (active)
same,Potency,[8],inactive
CCCCCN(CCC12CC3CC(CC(C3)C1)C2)C(=O)NCCCc1ccncc1,Potency,[14],20.9 µM (active)
same,Potency,[1],16.6 µM (active)
same,Potency,[13],4.18 µM (active)
same,Potency,[4],26.4 µM (active)
same,Potency,[19],4.69 µM (active)
same,Potency,[16],18.7 µM (active)
same,Potency,[5],20.9 µM (active)
same,Potency,[6],20.9 µM (active)
same,Potency,[7],20.9 µM (active)
same,Potency,[17],18.7 µM (active)
same,Potency,[10],inactive
same,Potency,[8],18.7 µM (active)
same,Potency,[11],23.5 µM (active)
CC(C)=CCCC(C)=CCCC(C)=CCSc1ccccc1C(=O)O,Potency,[2],1.18 µM (active)
same,Potency,[3],2.35 µM (active)
same,Potency,[4],1.66 µM (active)
same,Potency,[16],5.26 µM (active)
same,Potency,[18],5.9 µM (active)
same,Potency,[5],4.18 µM (active)
same,Potency,[6],1.32 µM (active)
same,Potency,[7],1.48 µM (active)
same,Potency,[10],0.0332 µM (active)
same,Potency,[11],3.32 µM (active)
COc1cc2nccc(Oc3ccc(NC(=O)C4(C(=O)Nc5ccc(F)cc5)CC4)cc3)c2cc1OC,Potency,[14],14.8 µM (active)
same,Potency,[2],1.66 µM (active)
same,Potency,[15],11.8 µM (active)
same,Potency,[3],5.26 µM (active)
same,Potency,[13],4.69 µM (active)
same,Potency,[4],11.8 µM (active)
same,Potency,[5],23.5 µM (active)
same,Potency,[6],2.35 µM (active)
same,Potency,[7],14.8 µM (active)
same,Potency,[17],16.6 µM (active)
same,Potency,[10],26.4 µM (active)
same,Potency,[8],0.59 µM (active)
same,Potency,[11],1.87 µM (active)
same,Potency,[12],20.9 µM (active)
CN[C@H]1CCc2cc(OC)c(OC)c(OC)c2-c2ccc(OC)c(=O)cc21,Potency,[9],inactive
same,Potency,[1],0.001 µM (active)
same,Potency,[2],0.0187 µM (active)
same,Potency,[3],0.0105 µM (active)
same,Potency,[4],0.0017 µM (active)
same,Potency,[5],0.0148 µM (active)
same,Potency,[6],0.0105 µM (active)
same,Potency,[7],0.0235 µM (active)
same,Potency,[11],0.0066 µM (active)
same,Potency,[12],0.0015 µM (active)
Cc1c(Cn2c(C)nc3c(C(=O)O)cc(N4CCOCC4)cc32)cccc1C(F)(F)F,Potency,[14],9.35 µM (active)
same,Potency,[1],16.6 µM (active)
same,Potency,[16],0.0935 µM (active)
same,Potency,[7],inactive
same,Potency,[10],inactive
same,Potency,[8],0.0662 µM (active)
same,Potency,[12],inactive
COc1cccc(-c2ccc(NC(=O)C3=C(C(=O)O)CCC3)c(F)c2)c1,Potency,[14],23.5 µM (active)
same,Potency,[1],4.69 µM (active)
same,Potency,[3],inactive
same,Potency,[6],20.9 µM (active)
same,Potency,[17],20.9 µM (active)
same,Potency,[10],inactive
same,Potency,[11],23.5 µM (active)
COc1c(N2C[C@@H]3CCCN[C@H]3C2)c(F)cc2c(=O)c(C(=O)O)cn(C3CC3)c12,Potency,[15],inactive
same,Potency,[13],18.7 µM (active)
same,Potency,[4],14.8 µM (active)
same,Potency,[16],inactive
same,Potency,[6],inactive
same,Potency,[17],inactive
same,Potency,[11],inactive
C[C@@H](Oc1cc(-n2cnc3ccc(CN4CCN(C)CC4)cc32)sc1C(N)=O)c1ccccc1C(F)(F)F,Potency,[14],0.0372 µM (active)
same,Potency,[2],18.7 µM (active)
same,Potency,[3],20.9 µM (active)
same,Potency,[4],0.0469 µM (active)
same,Potency,[5],5.26 µM (active)
same,Potency,[17],20.9 µM (active)
same,Potency,[8],2.35 µM (active)
same,Potency,[11],0.059 µM (active)
Cc1ccc2nc(NC(=O)CSc3nc4c(c(=O)n3-c3ccccc3)SCC4)sc2c1,Potency,[14],18.7 µM (active)
same,Potency,[15],11.8 µM (active)
same,Potency,[3],5.26 µM (active)
same,Potency,[4],9.35 µM (active)
same,Potency,[18],11.8 µM (active)
same,Potency,[5],23.5 µM (active)
same,Potency,[8],13.2 µM (active)
same,Potency,[11],16.6 µM (active)
CC=CC1=C(C(=O)O)N2C(=O)[C@H](NC(=O)[C@H](N)c3ccc(O)cc3)[C@@H]2SC1,Potency,[19],inactive
same,Potency,[16],26.4 µM (active)
same,Potency,[7],inactive
same,Potency,[8],14.8 µM (active)
same,Potency,[11],inactive
CS(=O)(=O)c1ccc(-c2cnc(N)c(C(=O)Nc3ccccc3)n2)cc1,Potency,[2],inactive
same,Potency,[16],inactive
same,Potency,[17],inactive
same,Potency,[10],inactive
same,Potency,[8],9.35 µM (active)
same,Potency,[11],5.26 µM (active)
C1Cc2[nH]nc(-c3nn[nH]n3)c2C1,Potency,[15],inactive
same,Potency,[3],inactive
same,Potency,[13],inactive
same,Potency,[4],inactive
same,Potency,[19],inactive
same,Potency,[5],inactive
same,Potency,[8],inactive
same,Potency,[11],inactive
C=C1C(=CC=C2CCCC3(C)[C@@H]([C@H](C)C=CC=CC(O)(CC)CC)CC[C@@H]23)C[C@@H](O)C[C@@H]1O (some centres undefined),Potency,[9],16.6 µM (active)
same,Potency,[2],18.7 µM (active)
same,Potency,[15],23.5 µM (active)
same,Potency,[13],29.6 µM (active)
same,Potency,[4],20.9 µM (active)
same,Potency,[19],14.8 µM (active)
same,Potency,[5],23.5 µM (active)
same,Potency,[8],10.5 µM (active)
same,Potency,[11],14.8 µM (active)
Nc1nc(-c2nn(Cc3ccccc3F)c3ncccc23)nc(N)c1N1CCOCC1,Potency,[9],inactive
same,Potency,[2],inactive
same,Potency,[5],inactive
same,Potency,[7],inactive
same,Potency,[10],inactive
same,Potency,[8],inactive
